Molecules are shown by their SMILES. ± gives the standard deviation of the averaged measurements.

For this experiment, the system named is iBMDM (immortalised mouse bone-marrow-derived macrophages), LPS-stimulated. Put plainly: mitochondrial superoxide (MitoSOX fluorescence) fold increase over unstimulated control; higher = more LPS-induced mitochondrial ROS (less inhibition). The conditions noted are these: inhibitor concentration: 500 nM; LPS: 100 ng/ml; time after LPS: 1 h. Summed up: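 Mitochondrial superoxide was expressed as fold induction over untreated macrophages. Immortalised mouse bone-marrow-derived macrophages were pretreated with kinase inhibitors (500 nM) for 30 min, loaded with 1 μM MitoSox for 10 min and stimulated with LPS (100 ng/ml). MitoSox fluorescence (excitation 510 nm, emission 580 nm) was read hourly over 4 h, and the three replicates were averaged.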
The compound `CNC(=O)c1cc(Oc2ccc(NC(=O)Nc3cc(C(C)(C)C)nn3-c3ccc4ncccc4c3)c(F)c2)ccn1` [DCC-2036 (Rebastinib)] had a mitochondrial superoxide of 1.17 ± 0.012. Under `COc1ccc(-c2cc3c(C)nc(N)nc3n([C@H]3CC[C@H](OCCO)CC3)c2=O)cn1` stands 1.37 ± 0.058. The compound `O=C1NC(=O)/C(=C/c2ccc3c(c2)OC(F)(F)O3)S1` yielded a mitochondrial superoxide of 1.26 ± 0.032. Under `O=C(O)c1ccc(Nc2ncc3c(n2)-c2ccc(Cl)cc2C(c2c(F)cccc2F)=NC3)cc1` stands 1.37 ± 0.045. `Cc1ccc(NC(=O)c2cccc(C(C)(C)C#N)c2)cc1Nc1ccc2ncn(C)c(=O)c2c1` returned a mitochondrial superoxide of 1.07 ± 0.05.

Compound `CC(C)CC(=O)Nc1n[nH]c2c1CN(C(=O)C1CCN(C)CC1)C2(C)C` registered a mitochondrial superoxide of 1.08 ± 0.049. Under `NC(=O)c1cccc(-c2cc(Nc3ccc(OC(F)(F)F)cc3)ncn2)c1` stands 1.14 ± 0.054; under `O=S(=O)(NCCNCC=Cc1ccc(Br)cc1)c1cccc2cnccc12`, 1.01 ± 0.063. The same measure for `CCCS(=O)(=O)Nc1ccc(F)c(C(=O)c2c[nH]c3ncc(Cl)cc23)c1F`: 1.24 ± 0.15; for `Cc1cc(Nc2ncnc3ccc(-c4ccc(CNCCS(C)(=O)=O)o4)cc23)ccc1Oc1ccn2ncnc2c1` [HER2-Inhibitor-1]: 1.26 ± 0.072; for `O=C(NCc1ccccc1)c1csc(Nc2ccncn2)n1` [Thiazovivin]: 1.11 ± 0.012. Under `COc1cccc(-c2cc(=O)c3ccccc3o2)c1N` stands 1.48 ± 0.098. On to `COc1cc(Nc2nc3ccccc3nc2NS(=O)(=O)c2ccc(NC(=O)c3ccc(C)c(OC)c3)cc2)cc(OC)c1`, for which the mitochondrial superoxide is 1.17 ± 0.022. The compound `CCc1cncnc1N1CCN(Cc2nc3ccc(C(F)(F)F)cc3[nH]2)CC1` displayed a mitochondrial superoxide of 1.12 ± 0.073. Turning to `Cc1cc(C(C)Nc2ccccc2)c2nc(N3CCOCC3)cc(=O)n2c1` (configuration not stated), the mitochondrial superoxide stood at 1.51 ± 0.032. The compound `O=C1NC(=O)/C(=C/c2ccc3nccc(-c4ccncc4)c3c2)S1` registered a mitochondrial superoxide of 1.12 ± 0.055.

Turning to `C=CC(=O)Nc1cccc(Oc2nc(Nc3ccc(N4CCN(C)CC4)cc3)ncc2Cl)c1`, the mitochondrial superoxide was 1.54 ± 0.047. The same measure for `CCCCCCCCCCCCc1ccc(S(=O)(=O)Nc2nncs2)cc1`: 1.21 ± 0.041. Under `Cc1ccccc1-n1c(Cn2nc(-c3cccc(O)c3)c3c(N)ncnc32)nc2cccc(C)c2c1=O` stands 1.28 ± 0.017. Under `COc1cc2c(N3CCN(C(=O)Nc4ccc(OC(C)C)cc4)CC3)ncnc2cc1OCCCN1CCCCC1` [Tandutinib (MLN518)] stands 1.61 ± 0.038; under `FC(F)(F)c1ccc(/C=C/c2nc(COc3ccc(CCCCn4ccnn4)cc3)co2)cc1` [Mubritinib (TAK 165)], 1.06 ± 0.033; under `NC(=O)Nc1cc(-c2cccc(F)c2)sc1C(=O)N[C@H]1CCCNC1`, 1.08 ± 0.056. In the case of `C[C@@H](Oc1cc(-n2cnc3ccc(CN4CCN(C)CC4)cc32)sc1C(N)=O)c1ccccc1C(F)(F)F`, the mitochondrial superoxide was 1.12 ± 0.059.

With `CN1CCN(c2ccc3nc(-c4c(N)c5c(F)cccc5[nH]c4=O)[nH]c3c2)CC1` [Dovitinib (TKI-258) Dilactic Acid], the mitochondrial superoxide worked out at 1.28 ± 0.073. The same measure for `Nc1ccc(C(=O)Nc2cccc(-c3nc(N4CCOCC4)c4oc5ncccc5c4n3)c2)cn1`: 1.15 ± 0.037. `C=CC(=O)Nc1cccc(Nc2nc(Nc3ccc(OCCOC)cc3)ncc2F)c1` displayed a mitochondrial superoxide of 1.17 ± 0.03. Under `O=c1ncn2nc(Sc3ccc(F)cc3F)ccc2c1-c1c(Cl)cccc1Cl` stands 1.16 ± 0.045; under `Cc1c(CN2CCN(C(=O)[C@H](C)O)CC2)sc2c(N3CCOCC3)nc(-c3cnc(N)nc3)nc12`, 1.266 ± 0.011. The same measure for `Cn1c(=O)c(F)c(Nc2ccc(I)cc2F)c2c(=O)n(C[C@@H](O)CO)cnc21`: 1.36 ± 0.021. In turn, `COC(=O)Nc1ccc(-c2nc(N3CCOCC3)c3cnn(C4CCN(C(=O)OC)CC4)c3n2)cc1` displayed a mitochondrial superoxide of 1.14 ± 0.026. The same measure for `O=C1NC(=O)/C(=C/c2cccc(C(F)(F)F)c2)S1`: 1.27 ± 0.052. Regarding `OCCn1cc(-c2cnc3nnn(Cc4ccc5ncccc5c4)c3n2)cn1`, the mitochondrial superoxide is 1.37 ± 0.059.

In turn, `S=C(NCc1ccc2c(c1)OCO2)N1CCN(c2ncnc3c2oc2ccccc23)CC1` [Amuvatinib (MP-470)] gave a mitochondrial superoxide of 1.18 ± 0.12.

As to `Cc1ccc(-n2nc(C(C)(C)C)cc2NC(=O)Nc2ccc(OCCN3CCOCC3)c3ccccc23)cc1` [BIRB 796 (Doramapimod)], the mitochondrial superoxide turned out to be 0.987 ± 0.051. With `Cc1ccc(C(=O)Nc2ccc(CN3CCN(C)CC3)c(C(F)(F)F)c2)cc1C#Cc1cnc2cccnn12`, the mitochondrial superoxide amounted to 1.08 ± 0.068.

Compound `C=CC(=O)N1CCC[C@@H](n2nc(-c3ccc(Oc4ccccc4)cc3)c3c(N)ncnc32)C1` registered a mitochondrial superoxide of 1.26 ± 0.099. The same measure for `Cc1ccc([N+](=O)[O-])cc1S(=O)(=O)N(C)/N=C/c1cnc2ccc(Br)cn12`: 1.17 ± 0.09.
